Measurements taken from PubChem BioAssay AID624086 (Broad Institute, 2012).
The source made the active and inactive calls.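 The calls were made as follows: active = fitted half-maximal effect concentration at or below the top concentration tested; inactive = the rest.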

test: TCF/LEF reporter activation, dose response, orthogonal assay for GSK3b inhibitor project, cell-based, HEK293T, firefly luciferase, dry powder (AID 624086); details: 24 h; series mostly up to 26 µM

outcome, inactive:
COc1cccc(C2C3=C(CC(C)(C)CC3=O)Nc3n[nH]c(C)c32)c1 (configuration not stated)
Cc1[nH]nc2c1C(C)(c1ccccc1)C1=C(CC(C)(C)CC1=O)N2 (configuration not stated)
COc1ccccc1[C@@H]1C2=C(CC(C)(C)CC2=O)Nc2n[nH]c(C)c21
Cc1ccc(C2C3=C(CC(C)(C)CC3=O)Nc3n[nH]c(C)c32)cc1 (configuration not stated)
Cc1[nH]nc2c1C(C1CCCCC1)C1=C(CC(C)(C)CC1=O)N2 (configuration not stated)
Cc1[nH]nc2c1C(c1ccc(F)cc1)C1=C(CC(C)(C)CC1=O)N2 (configuration not stated)
CC1(C)CC(=O)/C(=C\c2cccc(F)c2C(F)(F)F)C(=Nc2cc(C(F)(F)F)[nH]n2)C1
Cc1[nH]nc2c1[C@H](c1cccs1)C1=C(CC(C)(C)CC1=O)N2
Cc1[nH]nc2c1C(C1CC1)C1=C(CC(C)(C)CC1=O)N2 (configuration not stated)
CC(C)c1ccc(-c2nn(-c3ccccc3)cc2/C=N/O)cc1
Cc1[nH]nc2c1[C@@H](c1cccs1)C1=C(CC(C)(C)CC1=O)N2
COc1ccc(-c2nn(-c3ccccc3)cc2/C=N/O)cc1OC
Cc1[nH]nc2c1C(c1cccc(F)c1)C1=C(CC(C)(C)CC1=O)N2 (configuration not stated)
O/N=C/c1cn(-c2ccccc2)nc1-c1ccc2c(c1)OCCO2
Cc1[nH]nc2c1C(c1ccc(Cl)s1)C1=C(CC(C)(C)CC1=O)N2 (configuration not stated)
Cc1[nH]nc2c1C(c1cccnc1)C1=C(CC(C)(C)CC1=O)N2 (configuration not stated)
COc1ccc(-c2nn(-c3ccccc3)cc2C(=O)N(C)C)cc1
